# From PubChem BioAssay (NCATS)
# The source made the active and inactive calls. Calls come from the whole dose curve; as a rule, active = well fitted activation curve with a large enough effect; inconclusive = small, poorly fitted or top-dose-only effect; inactive = flat fitted curve, though single readings scatter.
# Test: Confirmation and Secondary Assay for Modulators of Hemoglobin Beta Chain Splicing at IVS2 654 locus (AID 910);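 note: HeLa cells stably carrying EGFP split by mutant beta-globin IVS2-654 intron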
# Details: HeLa EGFP-654 splicing reporter, GFP fluorescence, 48 h; series mostly up to 46.1 µM
# Procedure, shortened: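 HeLa cells stably expressing EGFP interrupted by β-globin IVS2-654 intron, seeded overnight in Opti-MEM/2% FCS, then treated 2 days at 37 °C. Restored splicing read as total peak GFP intensity per well by laser scanning cytometry (488 nm excitation, 500–520 nm emission); 500 nM antisense PNA as control.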
row,SMILES,outcome
1,c1ccc(-c2ccc(C(c3ccccc3)n3ccnc3)cc2)cc1 (configuration not stated),inactive
2,CCCCCCCCCCCCCCCCOP(=O)([O-])OCC[N+](C)(C)C,inactive
3,Oc1ccc(Cl)c2cccnc12,inactive
4,OCc1ccccc1O,inactive
5,CCCC(=O)Nc1ccc(OCC(O)CNC(C)C)c(C(C)=O)c1 (configuration not stated),inactive
6,Cc1ccnc(NS(=O)(=O)c2ccc(N)cc2)n1,inactive
7,CN(C)CC/C=C1\c2ccccc2Sc2ccc(Cl)cc21,inactive
8,CCCCc1nc(Cl)c(CO)n1Cc1ccc(-c2ccccc2-c2nn[nH]n2)cc1,inactive
9,Cc1ccc(C(=O)C(C)CN2CCCCC2)cc1 (configuration not stated),inactive
10,CNCCC=C1c2ccccc2CCc2ccccc21,inactive
11,COc1ccc(OC)c(C(O)CNC(=O)CN)c1 (configuration not stated),inactive
12,CC(=O)N(O)CCCCCNC(=O)CCC(=O)N(O)CCCCCNC(=O)CCC(=O)N(O)CCCCCN,inactive
